ALDH1A1 block – qHTS Assay for Inhibitors of Aldehyde Dehydrogenase 1 (ALDH1A1). Aldehyde dehydrogenase 1A1 (Homo sapiens), P00352. AID 1030, 2008. Potency, µM (top dose mostly 75.3 µM), inactives show at the top dose activity, negative = inhibition, most hits filed as inhibitors. Purified ALDH1A1, NADH fluorescence, propionaldehyde substrate. actives 7.3% (n = 220,000);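 note: potency is the fitted concentration of half-maximal effect; plate controls were no enzyme wells and a reference inhibitor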
Target sequence (P00352 whole entry, looked up): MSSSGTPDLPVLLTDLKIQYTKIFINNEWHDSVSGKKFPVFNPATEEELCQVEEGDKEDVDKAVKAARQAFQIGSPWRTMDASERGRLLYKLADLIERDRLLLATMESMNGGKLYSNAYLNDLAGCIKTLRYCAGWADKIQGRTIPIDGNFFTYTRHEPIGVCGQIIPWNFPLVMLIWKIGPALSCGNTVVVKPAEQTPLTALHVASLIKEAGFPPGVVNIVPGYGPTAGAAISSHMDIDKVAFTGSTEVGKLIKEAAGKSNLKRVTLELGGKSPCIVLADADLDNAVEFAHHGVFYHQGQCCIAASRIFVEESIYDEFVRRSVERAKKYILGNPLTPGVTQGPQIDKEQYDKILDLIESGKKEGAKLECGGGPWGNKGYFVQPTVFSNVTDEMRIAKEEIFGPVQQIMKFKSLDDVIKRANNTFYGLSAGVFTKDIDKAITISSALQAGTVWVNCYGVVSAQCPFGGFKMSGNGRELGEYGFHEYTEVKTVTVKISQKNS
KinaseGlo FLuc – Counterscreen for Luciferase (Kinase-Glo TM) Inhibition; Luciferin 4-monooxygenase (Photuris pensylvanica), Q27757; Kinase-Glo luciferase, ATP luminescence, 8 min; Potency, µM (series often up to 38.3 µM), inactives show at the top dose activity change, negative = inhibition, usual class: inhibitors; actives 0.28% (n = 200,000); active = well fitted inhibition curve with a large enough effect; inconclusive = small, poorly fitted or top-dose-only effect; note: potency is the fitted concentration of half-maximal effect; nearly all actives have a fitted effect of over 60% in size
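Kinase-Glo luciferase light output from ATP and luciferin was measured with 10 uM ATP, within the enzyme's linear range. Buffer: 50 mM imidazole pH 7.2, 50 mM KCl, 7 mM MgCl2, 0.01% Tween 20, 0.05% BSA; luminescence read after 8 min at ambient temperature.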
HPGD block – qHTS Assay for Inhibitors of HPGD (15-Hydroxyprostaglandin Dehydrogenase); 15-hydroxyprostaglandin dehydrogenase [NAD(+)] (Homo sapiens), P15428; purified HPGD, NADH fluorescence kinetic, PGE2 substrate; Potency, µM, for the others: at the highest dose activity change, negative = inhibition, usual class: inhibitors; actives 4.3% (n = 150,000); AID 894, 2007; note: potency is the fitted concentration of half-maximal effect
Target sequence (P15428 whole entry, looked up): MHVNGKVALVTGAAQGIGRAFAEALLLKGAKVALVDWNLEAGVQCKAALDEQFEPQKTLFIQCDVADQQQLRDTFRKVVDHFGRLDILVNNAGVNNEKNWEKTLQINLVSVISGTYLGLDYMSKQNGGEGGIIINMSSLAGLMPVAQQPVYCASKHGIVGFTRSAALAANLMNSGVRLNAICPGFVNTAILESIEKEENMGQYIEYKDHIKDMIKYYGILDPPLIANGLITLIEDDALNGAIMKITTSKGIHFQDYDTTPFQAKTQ
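NADH formation kinetics: reaction with 30 uM PGE2 and 1 mM NAD+ (final), 20 nM enzyme, Tris-HCl pH 8 with Tween 20, after 15 min compound preincubation at room temperature. Fluorescence change, last versus first of five reads.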
Lamin A splicing – qHTS Assay for Modulators of Lamin A Splicing; HeLa LMNA splicing GFP/RFP minigene ratio, 48 h; Potency, µM (highest dose often 46.1 µM), inactives show at the highest dose ratio change, negative = inhibition, hits mostly inhibitors; actives 0.01% (n = 200,000); AID 1487, 2009; active = well fitted inhibition curve with a large enough effect in the signal ratio, with a control signal flat, not every such curve was filed as active; inconclusive = small, poorly fitted or top-dose-only effect, or effect the other way, or a change in a side signal; the % refers to the signal ratio; note: potency is the fitted concentration of half-maximal effect
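Read-out is the ratio of GFP to DsRed2 object intensity, acquired by 488 nm laser-scanning cytometry on HeLa lamin A-EGFP minigene reporter cells. Compound incubation 48 hrs at 37 °C in Opti-MEM with 2% FBS; DMSO 0.5% final.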
PNC inhibitor – High Content Assay for Compounds that inhibit the Assembly of the Perinucleolar Compartment. activity change (PNC), negative = inhibition, % at 10 µM. PC3M PTB-GFP, PNC prevalence imaging, 16 h; stronger effect = lower value. actives 3.1% (n = 140,000);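 active = readout at or below -70, meaning at least 70% loss of cells showing the perinucleolar compartment, a nuclear body marking cancer cells; inconclusive = readout between -30 and a set limit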;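 note: plate controls were DMSO wells for no effect and camptothecin positive control wells for full effect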
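PC3M cells stably expressing PTB-GFP, 750–1000 cells/well, treated 16 h at 37 °C with compound (23 nl of library stock), in duplicate. After paraformaldehyde fixation and Hoechst stain, imaged at 20x; PNC prevalence scored by image analysis.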
Numbers without * were called inactive; ? = inconclusive; . = no result given; [ ] = dose if it differs, or a comment. Rows were chosen to be rich in hits. Some 10% of all compounds tested hit in one or more screens of this group. Unless noted, calls come from the whole dose curve; as a rule, active = well fitted inhibition curve with a large enough effect (not every such curve was filed as active); inconclusive = small, poorly fitted or top-dose-only effect, or another doubt; inactive = no such curve, though single readings can be large or run the other way. Unless noted, % is set by controls: 0 for no effect and ±100 for the full control effect.

SMILES	ALDH1A1 block	KinaseGlo FLuc	HPGD block	Lamin A splicing	PNC inhibitor
COC(=O)c1sc2cccc(F)c2c1S(=O)(=O)NCc1ccc(Cl)cc1	.	.	.	-27.6%[46 µM]	.
CCOc1cc(/C=C2\SC(=Nc3ccccc3)N(c3ccccc3)C2=O)ccc1OCC(=O)O	?	3.6%	-5.3%	?	-25.8
CC(=O)Nc1ccc(/C(C)=N/NC(=O)c2ccc(F)cc2)cc1	0.7%	4.8%	-8.3%	1.7%	-17.6
CCOc1ccc(-c2cc(C(=O)N/N=C/c3ccc(O)c(OC)c3)[nH]n2)cc1	?	-7.5%	-13.9%	.	.
CC(Oc1ccc(-c2nccc(-c3ccccn3)n2)cc1)C(=O)NN (centres undefined)	17.8µM*	-1.6%	-5.0%	1.4%	6.3
CCN(CC)c1ccc(N)cc1	3.16µM*	.	-16.0%	.	.
CCCC(=O)Nc1cc(C(F)(F)F)ccc1N1CCOCC1	3.16µM*	4.6%	.	12.3%[46 µM]	.
Cc1ccccc1CNc1nc(N(C)C)nc2c1cnn2C	.	.	.	5.1%[46 µM]	.
O=C(O)/C=C\C(=O)NNC(=O)c1cc(-c2ccccc2)n[nH]1	25.1µM*	.	.	.	.
Cn1c(SCc2ccccc2)nnc1C1CCCNC1 (centres undefined)	4.6%	4.2%	-2.1%	0.4%	-106.9*
Cc1cccc2c1N(C)C(=O)C2=O	1.78µM*	-3.4%	.	.	.
CCOC(=O)c1cc(-c2ccccc2)n(-c2cccc(C(=O)NC(C)CC)c2)c1C (centres undefined)	.	.	.	7.5%[46 µM]	.
CC1CCCC(C)N1/N=C/c1ccc(N(C)C)cc1 (centres undefined)	3.98µM*	4.7%	.	-11.6%[46 µM]	.
CC(=O)N1CCN(C2=NC(=O)/C(=C\c3cccs3)S2)CC1	-7.2%	0.8%	.	?	.
Cc1ccc(S(=O)(=O)n2ccc(-c3ccc(OCc4c(F)cccc4Cl)cc3)n2)cc1	4.4%	0.3%	-5.5%	-5.4%	-100.0*
Cn1c(=O)c2c(nc(SCC(=O)OCc3ccccc3)n2C)n(C)c1=O	0.0%	0.4%	3.1%	-6.9%	-96.0*
O=C(Nc1ccc(O)cc1C(=O)O)c1ccc2c(c1)C(=O)N(Cc1ccco1)C2=O	5.62µM*	0.5%	-13.0%	1.5%	?
CCOC(=O)c1sc(NC(=O)c2sccc2C)cc1C	?	11.2µM*	?	-18.5%	?
COc1ccc(OC)c(-n2nnnc2SCC(=O)NCCc2ccccc2)c1	1.26µM*	-3.9%	-24.1%	1.5%	?
NCC1O[C@@H](OC2C(N)C[C@H](N)[C@@H](O[C@H]3OC(CO)C(O)C(N)C3O)C2O)C(N)C(O)C1O (some centres undefined)	-0.5%	-5.3%	-11.5%	.	.
CC(=O)c1ccccc1[N+](=O)[O-]	-6.0%	.	-5.5%	.	.
Cc1ccc(-c2nnc(SCC#N)n2N)cc1	-8.7%	0.0%	?	0.1%	-82.7*
Cc1ccc(S(=O)(=O)Nc2cc(-c3nn(C)c(=O)c4ccccc34)ccc2N2CCOCC2)cc1	22.4µM*	-0.1%	?	?	?
CN1CCN(NC(=S)Nc2ccccc2)CC1	15.3%	-1.3%	.	.	.
CCc1cc(C(=O)Cc2ccc(F)cc2)c(O)cc1O	-1.0%	0.8%	-19.4%	?	?
SMILES	ALDH1A1 block	KinaseGlo FLuc	HPGD block	Lamin A splicing	PNC inhibitor
c1ccc(-c2noc(CSc3nnnn3-c3ccccc3)n2)cc1	11.2µM*	4.6%	-4.7%	-4.9%	-5.1
COC(=O)C1=C(C(=O)OC)[C@@H]2N(Cc3ccccc3)c3ccccc3[C@@]23C[C@@H](C(=O)OC)N(C(=O)c2ccco2)C3=N1	-0.5%[13.5 µM]	0.6%[7.66 µM]	-10.1%	10.8%[9.22 µM]	.
O=C(NC(=S)Nc1cccc2cnccc12)c1ccccc1	-6.4%	0.8%	.	.	.
CCCCc1nc2c(c3c1C[C@H](C)OC3)CN(C(=O)Cc1cccc(OC)c1)CC2	7.4%[13.5 µM]	-5.4%[7.66 µM]	-6.5%	-5.6%[9.22 µM]	.
CCOc1cccc(-c2nnc3sc(C4CCCCC4)nn23)c1	25.1µM*	-6.6%	31.6µM*	?	?
CCCCOc1ccc(C(=O)N2CCCCCC2)cc1	?	-1.3%	0.794µM*	-15.0%	-21.9
O=C(c1ccc(Br)s1)N1CCN(c2ncccn2)CC1	-0.4%	0.4%	-6.6%	17.9%	?
CC[C@@H]1Cn2c(c3nc(-c4cc(Cl)cc(Cl)c4Cl)nc-3n(C)c2=O)N1	?	-2.1%[39.9 µM]	?	.	.
CCCCCCn1c(CN2CCC(C)CC2)nc2c1c(=O)n(C)c(=O)n2C	?	4.3%	-7.3%	2.5%	-28.8
Cc1ccc(C(=O)/C=C/NCc2ccc(F)cc2)cc1	14.1µM*	-0.1%	-24.2%	-8.2%	11.8
O=C1CN(C(=O)COC(=O)c2ccc(N3CCCCCC3)c([N+](=O)[O-])c2)c2ccccc2N1	7.94µM*	.	.	-10.2%	13.1
O=C(O)c1cccc(NC(=O)c2cccc(S(=O)(=O)Nc3cccc(C(=O)O)c3)c2)c1	.	.	.	-6.4%[46 µM]	.
O=C(NCc1ccccc1)c1ccc(Cc2nc3ccccc3[nH]2)cc1	8.7%	-1.6%	-3.6%	.	.
Cc1nc2ccc(S(=O)(=O)N(CC(=O)Nc3cccc(F)c3)Cc3ccccc3)cc2s1	.	.	.	3.2%[46 µM]	.
CCOC(=O)N1CCN(C(=O)c2ccccc2CCc2ccccc2)CC1	6.31µM*	0.7%	-6.1%	14.0%	?
O=C(c1ccccc1CCc1ccccc1)N1CCN(c2ccccn2)CC1	?	1.4%	?	?	-83.7*
CCCC(CCC)C(=O)Nc1cc(-c2cn3cccnc3n2)ccc1OC	.	.	.	21.8%[46 µM]	.
Cc1noc(C)c1-c1ccc2ncnc(N3CCN(C)CC3)c2c1	?	.	.	7.08µM*	.
O=C(c1cnccn1)N1CCC2(CCCN(C(c3ccccc3)c3ccccc3)C2)CC1	?	-0.8%	-18.1%	.	.
CCNC(=O)c1c(N)sc2c1CCCCC2	28.2µM*	-10.6%	28.2µM*	4.8%	-5.7
CC(=O)N(C(C)=O)c1c(C#N)c(C)n(-c2ccccc2)c1C(=O)c1ccccc1	-4.5%	-1.1%	5.3%	-5.0%	-92.5*
Cc1ccccc1NS(=O)(=O)c1ccc(NC(=O)CSCc2ccc(Br)cc2)cc1	4.6%	1.2%	0.7%	?	-99.4*
O=C(NCc1ccc2c(c1)OCO2)C1CCC(CNS(=O)(=O)c2cccc3nsnc23)CC1 (centres undefined)	?	-1.9%	-2.4%	4.5%	?
CCCCCCCC[N+](CCCCCCCC)(CCCCCCCC)CCCCCCCC	?	.	0.7%	.	.
COC(=O)c1ccc(CSc2nc3ccc(S(=O)(=O)N4CCOCC4)cc3[nH]2)cc1	-4.0%	2.4%	28.2µM*	2.3%	?
CCO[Si](CCCN)(OCC)OCC	4.3%	.	-11.5%	.	.
Cc1cc(C)nc(SCc2cc(=O)c(OC(=O)c3ccc(S(=O)(=O)N(C)C)cc3)co2)n1	1.2%	0.5%	-27.7%	-7.4%	?

Screening results as filed in PubChem BioAssay.
